Data taken from PubChem BioAssay (NCI).
Values joined by “and” are separate entries in the source; they are usually repeats but may differ in a detail not shown here. Equal values may be shown once. Compounds without any hit were thinned out: in the full panel of roughly 79,000, 15% have a hit. Active and inactive are the calls of the source. Cut-off read from the data, not from the text of the source: active = growth inhibition above about 70%; inactive = the rest.

Columns and labels:
[1] = NCI Yeast Anticancer Drug Screen. Data for the rad50 strain (AID 155);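 note: 0% = growth of vehicle-only cultures of the same strain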; settings: S. cerevisiae rad50 strain growth inhibition; at 50.0 µM; active compounds read high
Outline: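 Relative growth inhibition (compound vs vehicle) was measured in yeast with a defined repair-gene alteration.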

[2] = NCI Yeast Anticancer Drug Screen. Data for the mec2-1 strain (AID 157); settings: S. cerevisiae mec2-1 strain, at 50.0 µM, active compounds read high
Outline: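 Test agents were screened against the mec2-1 yeast strain, with defined DNA repair or cell cycle alteration. Growth was scored as inhibition against vehicle-only controls.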

[3] = NCI Yeast Anticancer Drug Screen. Data for the sgs1 mgt1 strain (AID 161);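 note: 0% = growth of cultures given vehicle only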; settings: S. cerevisiae sgs1 mgt1 strain, at 50.0 µM, active compounds read high
Outline: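 Inhibition of yeast growth, normalised to vehicle-treated controls, is reported for a strain bearing genetic alterations in DNA damage repair.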

[4] = NCI Yeast Anticancer Drug Screen. Data for the cln2 rad14 strain (AID 165);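 note: 0% = growth equal to vehicle treated cultures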; settings: S. cerevisiae cln2 rad14 strain, at 50.0 µM, active compounds read high
Outline: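 Growth of compound-exposed yeast (cln2 rad14 genotype) measured and expressed as inhibition relative to vehicle.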

[5] = NCI Yeast Anticancer Drug Screen. Data for the bub3 strain (AID 167); settings: S. cerevisiae bub3 mutant strain, at 50.0 µM, active compounds read high
Outline: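 Screening used yeast with an engineered genetic alteration affecting cell cycle control. Compound-exposed cultures were compared with vehicle cultures, and reduced growth was taken as inhibition.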

[6] = NCI Yeast Anticancer Drug Screen. Data for the mlh1 rad18 strain (AID 175); settings: S. cerevisiae mlh1 rad18 strain growth inhibition; at 50.0 µM; active compounds read high
Outline: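 In this whole-cell yeast screen, a strain with altered DNA damage repair is challenged with compound, and its growth is measured against matched vehicle-treated controls.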

Measured: growth inhibition

COc1ccc(Cc2c3cc(O)c(=O)cc-3ccn2C)cc1OC
inactive: [1] 2.75% and 47.7% | [2] 14.2% and 24.5% | [3] 23.4% and 22.3% | [4] 32.2% and 8.35% | [5] 29.2% and 5.5% | [6] 28.1% and 17.9%

O=C(O)/C=C(/Oc1ccc(Cl)cc1Cl)C(=O)O
inactive: [1] 5.8% and 19.7% | [2] -3.25% and 6.45% | [3] 6.35% and 9.85% | [4] -19.9% and 15.4% | [5] 17.9% | [6] 11.8% and 19.7%

O=C1c2ccccc2C(=O)c2c(O)ccc(O)c21
inactive: [1] 51.5% and 39.8% | [2] 37.2% and 11.2% | [3] 54.1% and 21.6% | [4] 24.4% and 33.8% | [5] 52% and 28.9% | [6] 50.5% and 13.8%

Nc1ccc2nc[nH]c2c1
inactive: [1] -15.3% and 18.9% | [2] -7.6% and -4.65% | [3] -7.55% and -18.6% | [4] 14.7% and 16.6% | [5] 2.25% and -1% | [6] -0.9% and 14.3%

S=c1nc[nH]c2ccccc12
inactive: [1] -2.5% and -12.8% | [2] -4.8% and -16.8% | [3] -11% and 12.9% | [4] -98.9% and -0.05% | [5] -2.75% and -2.25% | [6] 5% and 5.65%

C[N+](C)(C)CCOP(=O)(O)OP(=O)([O-])OCC1CCC(n2ccc(N)nc2=O)O1 (stereo unspecified)
inactive: [1] 7.7% and 4.45% | [2] -11.1% and 0.25% | [3] -18.8% and 9.2% | [4] 5.8% and -2.15% | [5] -38.6% and 2.55% | [6] -38.8% and -3.45%

CC(C)(SCc1ccccc1)C(N)C(=O)O (stereo unspecified)
inactive: [1] 8.05% and -6.85% | [2] 10.3% and -17% | [3] 1.65% and -33.1% | [4] 2.2% and -33.8% | [5] -3.45% and -31.3% | [6] 6.1% and -10.3%

Nc1ccc(C(F)(F)F)cc1[N+](=O)[O-]
inactive: [1] -33.3% and 12.1% | [2] -19.9% and 5.6% | [3] -49.6% and 12.5% | [4] -43.6% and 10.2% | [5] -35.1% and 3.5% | [6] -22.5% and 9.15%

Cc1ccc(S(=O)(=O)NC(CCC(=O)O)C(=O)O)cc1 (stereo unspecified)
inactive: [1] -11.2% and -4.6% | [2] -22.7% and 7.2% | [3] 0.15% and 0.2% | [4] -6.75% and -12.2% | [5] 21.1% and 6.9% | [6] -12.4% and 9.75%

O=c1[nH]c(=O)n(C2OC(CO)C(O)C2O)c2nccnc12 (stereo unspecified)
inactive: [1] 10.5% and 5.1% | [2] 8.9% and 4.95% | [3] 0.55% and -5.75% | [4] 26.8% and 2.95% | [5] -13.2% and -20.9% | [6] 4.55% and -11.4%

CN(C)CC1CCCCC(CN(C)C)C1=O (stereo unspecified)
inactive: [1] -23.1% and -15.7% | [2] -5.8% and 2.95% | [3] -14.8% and -8.7% | [4] 4.4% and -52.7% | [5] -11.8% and 7.95% | [6] -13.6% and -8.7%

CC(=O)c1c(-c2cccc3ccccc23)c(C#N)c(=S)n(C2OC(CO)C(O)C(O)C2O)c1C (stereo unspecified)
inactive: [1] -18.7% and 15.5% | [2] 12.1% and 15% | [3] 2.25% and 32% | [4] 12.3% and 28.2% | [5] 21.1% and 32.1% | [6] 1.55% and 44.9%

Cc1ccc(S/C=C/C(=O)O)cc1
inactive: [1] -3% and 19.8% | [2] 18.5% and -0.1% | [3] 16.1% and 20.4% | [4] 7.7% and 19.2% | [5] -0.1% and -6.05% | [6] 20.6% and 5.45%

CCCOC(=O)c1ccc(OCC)cc1
inactive: [1] 22.4% and -20.6% | [2] 8.2% and -9.8% | [3] 12.6% and 3.1% | [4] -8% and -42.6% | [5] -11.2% and -16.6% | [6] 15.2% and -23.6%

Cc1ccc(C2SCC(=O)N2CCN2C(=O)CSC2c2ccc(C)o2)o1 (stereo unspecified)
inactive: [1] 7.1% and 5.95% | [2] 16.1% and 8.45% | [3] -2.45% and 17.6% | [4] 3.15% and -0.1% | [5] -1.45% and -3.45% | [6] 13.2% and -12.4%

Oc1ccccc1CNCc1ccccc1O
inactive: [1] -6.65% and -16.2% | [2] -13.5% and -2.7% | [3] -5.5% and -33% | [4] 23.8% and -28.1% | [5] 0.5% and -28.2% | [6] -1.05% and 3.55%

COC1OC2COC(C)(C)OC2C1NS(=O)(=O)Cc1ccccc1 (stereo unspecified)
inactive: [1] 2.8% and 0.75% | [2] -6.85% and -9.65% | [3] -2.1% and -4.05% | [4] -32.6% and -34.1% | [5] -3.45% and -11.8% | [6] -14.1% and -6.35%

O=C(O)CCC(=O)c1ccc2ccccc2c1
inactive: [1] 60% and 8.8% | [2] 21.6% and 6.95% | [3] 44.8% and -5.7% | [4] 11.2% and -14.1% | [5] 9.15% and -23.1% | [6] 44.2% and 40.7%

O=C(O)C1CCCC2C(O)CCC(=O)C12 (stereo unspecified)
inactive: [1] -23.5% and -14.2% | [2] -16.3% and -6.8% | [3] -12.7% and -5.6% | [4] -5.45% and 4.25% | [5] -12.9% and -5.9% | [6] -29.4% and -32%

O=c1[nH][nH]c(=O)c2ccccc12
inactive: [1] 7.4% and 8.6% | [2] -24.6% and -7.45% | [3] -23.8% and -6.7% | [4] -1.3% and -12.8% | [5] -10.3% and -0.95% | [6] 2.75% and 25.1%

COC(=O)NC1C(=O)OC(C2OC2(C)C)C1(C)C (stereo unspecified)
inactive: [1] -4% and -2.5% | [2] -22.9% and -12.8% | [3] -5.3% and -32.8% | [4] 4.35% and -7.9% | [5] -17.1% and -31.4% | [6] -6.15% and -27.4%
